# According to PubChem BioAssay (NCATS):
# Inconclusive results are not listed. Where a call stands in place of a potency, no number is given. Unmarked numbers belong to inactive results. The source made the active and inactive calls. Calls follow the shape of the dose curve; as a rule, active = well fitted curve in the direction sought with a large enough effect; inconclusive = small, poorly fitted or top-dose-only effect, or another doubt; inactive = no such curve, though single readings can be large; an effect the other way counts as inactive or inconclusive.
# Assays:
# [1] = molecular target: Cellular tumor antigen p53 (Homo sapiens) (UniProt P04637); test: Primary qHTS for small molecule compounds that upregulate eGFP-tagged delta133p53alpha (in N-terminal) cells. (AID 2060322); settings: NCI-H358 eGFP-delta133p53alpha fluorescence, 24 h; activation: active compounds read high; also: nearly all actives have a fitted effect of over 75% in size; also: potency is read from the fitted curve at half-maximal effect;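 as to activation: cells pre-induced with doxycycline then dosed without doxycycline; series mostly up to about 56 µM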
# Summary of the method: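 NCI-H358 cells pre-induced 24 h with 10 ng/ml doxycycline for eGFP-delta133p53alpha, plated dox-free and exposed 24 h at 37C to titrated compounds. Fixed, Hoechst-stained; gated GFP peak intensity by laser scanning cytometry, normalized to DMSO (0%) and 57.5 uM 5-azacytidine (100%).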
# [2] = molecular target: Aldehyde dehydrogenase, mitochondrial (Homo sapiens) (UniProt P05091); test: qHTS for Inhibitors of the Aldehyde Dehydrogenase Family (ALDH2) Primary screen (AID 2061308); also: nearly all actives have a fitted effect of over 55% in size
# [3] = molecular target: Retinaldehyde dehydrogenase 3 (Homo sapiens) (UniProt P47895); test: qHTS for Inhibitors of the Aldehyde Dehydrogenase Family (ALDH1A3) Primary screen (AID 2061315)
# Sequence of Cellular tumor antigen p53 (Homo sapiens) (P04637 whole entry, looked up): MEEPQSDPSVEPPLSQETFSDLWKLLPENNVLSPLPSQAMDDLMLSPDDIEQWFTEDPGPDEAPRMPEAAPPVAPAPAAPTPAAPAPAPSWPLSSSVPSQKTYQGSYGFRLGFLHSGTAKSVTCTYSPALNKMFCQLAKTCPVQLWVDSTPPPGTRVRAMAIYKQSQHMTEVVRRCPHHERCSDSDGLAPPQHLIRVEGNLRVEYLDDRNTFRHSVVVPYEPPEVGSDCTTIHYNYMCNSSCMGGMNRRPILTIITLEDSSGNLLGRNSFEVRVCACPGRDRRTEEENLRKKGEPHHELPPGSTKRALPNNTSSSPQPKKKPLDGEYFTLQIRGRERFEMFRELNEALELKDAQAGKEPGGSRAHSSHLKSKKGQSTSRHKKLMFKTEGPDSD
SMILES,activation [1] [%],Potency [2],Potency [3],"activity change, negative = inhibition [2]","activity change, negative = inhibition [3]",Potency [1]
CNc1cccc(CCOc2ccc3c(c2)CN(CC(F)(F)F)C(=O)[C@H](CC(=O)O)C3)n1,2.86,inactive,inactive,,,
CC(O)C(O)/C=C/C=C/C(=O)O[C@@H]1C=C2COC(=O)[C@]2(O)[C@@]2(C)CCCC(C)(C)C12 (stereo partly drawn),-18.3,inactive,inactive,,,
CC(=O)C1=C(O)C=C2Oc3c(C(C)=O)c(O)c(C)c(O)c3[C@]2(C)C1=O,-2.68,inactive,inactive,,,
CC[C@@H](C)[C@H]1C(=O)O[C@H](C(C)C)C(=O)N(C)[C@@H](C(C)C)C(=O)O[C@H](C(C)C)C(=O)N(C)[C@@H](C(C)C)C(=O)O[C@H](CC(C)C)C(=O)N1C,22.3,inactive,inactive,,,
CC1=C2C(=O)C=C(CO)C2[C@H]2OC(=O)[C@H](C)[C@@H]2[C@@H](OC(=O)Cc2ccc(O)cc2)C1 (stereo partly drawn),-11.6,inactive,inactive,,,
C[C@@H]1C(=O)O[C@H]2[C@H]1CC[C@@]1(C)C(=O)C=C[C@@](C)(O)[C@H]21,15.2,inactive,inactive,,,
C/C=C/C1OC2=C(C(=O)OC2(C)O)C(O)C1O (stereo not drawn),28.2,inactive,inactive,,,
CC1(C)CCCC2(C)C1C(O)C=C(CO)C2(O)CO (stereo not drawn),-13.7,inactive,inactive,,,
Cc1ccc(C)c(NS(=O)(=O)c2cc(C(=O)Nc3ccccc3-c3ccccc3)ccc2C)c1,1.67,inactive,inactive,,,
CC1(C)CC[C@]2(C(=O)O)[C@H](O)C[C@]3(C)C(=CCC4[C@@]5(C)CC[C@H](O[C@@H]6O[C@H](CO[C@@H]7OC[C@H](O)[C@H](O)[C@H]7O[C@@H]7OC[C@H](O)[C@H](O)[C@H]7O)[C@@H](O)[C@H](O)[C@H]6O)C(C)(C)C5CC[C@]43C)[C@@H]2C1 (stereo partly drawn),-4.46,inactive,inactive,,,
CC/C=C\CCO[C@@H]1O[C@H](CO)[C@@H](O)[C@H](O)[C@H]1O,-18.3,inactive,inactive,,,
COc1cc(/C=C/c2ccccc2)c(C(=O)O)c(O)c1CC=C(C)C,-9.82,inactive,inactive,,,
CC(=O)O[C@H]1C[C@@]2(C)[C@@H](CC[C@H]3[C@@]4(C)C=CC(=O)[C@@H](C)[C@@H]4[C@H](OC(C)=O)C(=O)[C@@]32C)/C1=C(\CCC=C(C)C)C(=O)O,-16,inactive,inactive,,,
Cc1noc(-c2ccc(-c3ccc(CC(=O)O)cc3)cc2)c1NC(=O)O[C@H](C)c1ccccc1,-1.79,inactive,inactive,,,
CC1(C)CC[C@]2(C(=O)O[C@@H]3O[C@H](CO)[C@@H](O)[C@H](O)[C@H]3O)CC[C@]3(C)C(=CCC4[C@@]5(C)C[C@@H](O)[C@H](O)C(C)(C)C5CC[C@]43C)C2[C@@H]1O (stereo partly drawn),-8.04,inactive,inactive,,,
CC[C@H](C)[C@H](NC(=O)[C@H](Cc1ccc(O)cc1)NC(=O)[C@@H](N)C(C)C)C(=O)N[C@@H](Cc1cnc[nH]1)C(=O)N1CCC[C@H]1C(=O)N[C@@H](Cc1ccccc1)C(=O)O,0.333,,,0.0903% [at 5.59 µM],1.7% [at 5.59 µM],
COC1/C=C/C(C)(O)C(SCC(N)C(=O)O)CC(=O)OC(C)C(C)CC/C=C/1C (stereo not drawn),0.763,inactive,inactive,,,
COc1cc(-c2nc(N[C@H](CO)Cc3ccccc3)ccc2C(=O)NCCOc2ccccc2)cc(OC)c1OC,-11.9,inactive,inactive,,,
c1ccc(Cc2ncc3c(n2)CCNCC3)cc1,7,inactive,inactive,,,
C=C(CCC1C(C)(O)CCC2C(C)(C)C(O)CCC12C)C(O)CO (stereo not drawn),-7.14,inactive,inactive,,,
Cc1ccc(C)c(NC(=O)CNS(=O)(=O)c2ccc3[nH]c(=O)oc3c2)c1,17,inactive,inactive,,,
C[C@@H]1O[C@@H](O[C@H]2[C@H](O)[C@@H](O)[C@H](OC[C@H]3O[C@@H](OC(=O)[C@]45CCC(C)(C)C[C@H]4C4=CCC6[C@@]7(C)C[C@H](O)[C@H](O[C@@H]8O[C@H](CO)[C@@H](O)[C@H](O)[C@H]8O)[C@@](C)(C(=O)O)C7CC[C@@]6(C)[C@]4(C)CC5)[C@H](O[C@@H]4O[C@H](CO)[C@@H](O)[C@H](O)[C@H]4O)[C@@H](O)[C@@H]3O)O[C@@H]2CO)[C@H](O)[C@H](O)[C@H]1O (stereo partly drawn),18.8,,,8.16% [at 11.2 µM],-4.1% [at 11.2 µM],
Nc1nc(Cl)nc2c1ncn2C1OC(CO)C(O)C1F (stereo not drawn),0,inactive,inactive,,,
CCOC(=O)C(CCc1ccccc1)NC(C)C(=O)N1Cc2ccccc2CC1C(=O)O (stereo not drawn),-13.4,inactive,inactive,,,
C=C[C@](C)(O)CC[C@H]1C(C)=CC(=O)[C@H]2C(C)(C)CCC[C@]12C,3.57,inactive,inactive,,,
COc1ccc(C2(O)c3ccccc3NC(=O)C2OC)cc1 (stereo not drawn),-2.29,inactive,inactive,,,

SMILES,activation [1] [%],Potency [2],Potency [3],"activity change, negative = inhibition [2]","activity change, negative = inhibition [3]",Potency [1]
COC(=O)[C@]1(C)CCC[C@@]2(C)C(=O)CC[C@H]3C(=O)C=C(CC[C@@H]21)C3O (stereo partly drawn),1.53,inactive,inactive,,,
CC(=O)OC1C(OC(=O)c2ccccc2)C2C(C)(C)CC(=O)CC2(C)C23CCC(C)(C2)C(O)CC13 (stereo not drawn),-22.3,inactive,inactive,,,
CCCCS(=O)(=O)Nc1ncnc(OCCOc2ncc(Br)cn2)c1-c1ccc(Br)cc1,-20.3,inactive,inactive,,,
C=C1C(=O)O[C@@H]2/C=C(\C)CC/C=C(\C)CC[C@@H]12,,inactive,inactive,,,21.3 µM (active)
CC(C)CCC1(O)C(=O)C(C)(C)C(O[C@@H]2O[C@H](CO)[C@@H](O)[C@H](O)[C@H]2O)C(C)(C)C1O (stereo partly drawn),12.5,inactive,inactive,,,
CC(C)[C@@H](C(=O)O)N1Cc2c(cc(O)c3c2O[C@]2(C3)[C@H](C)CCC3C(C)(C)[C@H](O)[C@H](O)C[C@@]32C)C1=O (stereo partly drawn),-16.8,inactive,inactive,,,
C[C@@]12C(=O)N(c3ccc(C(=O)Nc4cccc5cccnc45)cc3)C(=O)[C@@H]1[C@@H]1C=C[C@H]2C1,18.3,inactive,inactive,,,
CC(=O)OC(C)C(C)(O)C(=O)O[C@@H]1CC[C@]2(C)CC(=O)C(=C(C)C)C[C@H]2[C@]1(C)OC(C)=O (stereo partly drawn),2.29,inactive,inactive,,,
C=C1[C@H](OC(C)=O)[C@H]2[C@@H](OC(C)=O)[C@](C)(OC(C)=O)C[C@]2(OC(C)=O)C(=O)[C@H](C)/C=C/C(C)(C)C(=O)[C@H](OC(=O)C(C)C)[C@H]1OC(C)=O,2.29,inactive,inactive,,,
C=C[C@H]1[C@H](O[C@@H]2O[C@H](CO[C@@H]3OC[C@](O)(CO)[C@H]3O)[C@@H](O)[C@H](O)[C@H]2O)OC=C2C(=O)OCC[C@H]21,5.36,inactive,inactive,,,
C[C@@H]1O[C@@H](O[C@H]2[C@H](O[C@H]3[C@H](O[C@H]4CC[C@@]5(C=O)C(CC[C@]6(C)C5CC=C5C7CC(C)(C)C[C@@H](O)[C@]7(C)CC[C@]56C)C4(C)C)O[C@H](C(=O)O)[C@@H](O)[C@@H]3O)OC[C@@H](O)[C@@H]2O)[C@H](O)[C@H](O)[C@H]1O (stereo partly drawn),-8.93,inactive,inactive,,,
Nc1ncnc2c1ncn2CCNCCCCCO,-0.333,inactive,inactive,,,
CC(C)S(=O)(=O)NC[C@H](C)c1ccc(NC(=O)c2cc(F)cc(F)c2)cc1,-15,inactive,inactive,,,
Cc1ccccc1NC(=O)Nc1ccc(CC(=O)N(C)[C@@H](CC(C)C)C(=O)NCC[C@H](NC(=O)[C@@H]2CCCN2S(=O)(=O)c2cc(Cl)cc(Cl)c2)C(=O)O)cc1,1.67,inactive,inactive,,,
CC(=O)OC1C(O)C(C)(O)C(/C=C/C(=O)O)C2(C)CCCC(C)(C)C12 (stereo not drawn),-17.6,inactive,inactive,,,
CS(=O)(=O)c1ccc([C@H](CC2CCCC2)C(=O)Nc2nccs2)cc1,-11.6,inactive,inactive,,,
C/C=C(/C)C(=O)O[C@H]1C=C(C)C[C@H](OC(=O)c2ccc(O)cc2)C2[C@](O)(C(C)C)CC[C@@]21C (stereo partly drawn),-5.34,inactive,inactive,,,
NS(=O)(=O)Nc1ncnc(OCCOc2ncc(Br)cn2)c1-c1ccc(Br)cc1,18.1,inactive,inactive,,,
C/C=C/C1=CC2=CC(=O)C(C)(O)C(OC(=O)c3c(C)cc(O)cc3O)C2CO1 (stereo not drawn),-12.2,inactive,inactive,,,
COC(C(=O)N1Cc2[nH]nc(NC(=O)c3ccc(N4CCN(C)CC4)cc3)c2C1)c1ccccc1 (stereo not drawn),,inactive,inactive,,,23.9 µM (active)
CC(C)C(C#N)O[C@@H]1O[C@H](CO[C@@H]2O[C@@H](C)[C@H](O)[C@@H](O)[C@H]2O)[C@@H](O)[C@H](O)[C@H]1O (stereo partly drawn),-3.82,inactive,inactive,,,
Cc1ncc(CCCN(C)C)cc1Nc1ncc2c(n1)-c1ccc(C(F)(F)F)cc1NC(=S)C2,22.3,inactive,inactive,,,
CCC(CC)Nc1nc(C)c(-c2ccc(OC(F)(F)F)cc2OC)nc1OC,-3.57,inactive,inactive,,,
O=C1Nc2ccccc2C(O)(c2ccccc2)C1O (stereo not drawn),0.763,inactive,inactive,,,
CC1(C)CC[C@]2(C(=O)O[C@@H]3O[C@H](CO)[C@@H](O)[C@H](O)[C@H]3O)CC[C@]3(C)C(=CCC4[C@@]5(C)CC[C@H](O[C@@H]6O[C@H](C(=O)O)[C@H](O)[C@H](O)[C@H]6O)C(C)(C)C5CC[C@]43C)[C@@H]2C1 (stereo partly drawn),-2.68,inactive,inactive,,,
